From PubChem BioAssay AID2501 (Southern Research Specialized Biocontainment Screening …, 2010)
The campaign covered roughly 2,200 compounds. About 1,200 (55%) were called active. The limit is not given here; nearly all actives have IC50 up to about 92 µM. So high a share suggests a set chosen from earlier hits. This is one part of the list.

Test: counter assay for TAg ATPase ADP read-out – biochemical, ADP-Hunter, fluorescence, counter-screen (AID 2501);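 also: purified T antigen ATPase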;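 as to inhibition: 0% = enzyme with vehicle and 100% = reference inhibitor wells; higher means more inhibition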
Conditions: series mostly up to 100 µM; inhibition: at the top concentration

Structure (SMILES) | inhibition | IC50
O=C(c1ccco1)N1CCN(C(=S)Nc2ccc(F)c(Cl)c2)CC1 |  | 39.5 µM (active)
N#CC1(NC(=O)COC(=O)c2cc(O)c3ccccc3c2O)CCCCC1 | -260% (inactive) | 
COc1ccc(NN=Nc2nc3c([nH]2)c(=O)n(C)c(=O)n3C)cc1 |  | 25.4 µM (active)
C/C(=N\NC(=O)CCC(=O)Nc1ccc(C)c(C)c1)c1cccs1 | -20.1% (inactive) | 
O/N=C/c1ccc2ccccc2c1 | 21.4% (inactive) | 
COc1cc(OC)c2c(c1O)OC(c1ccccc1)CC2=O (stereo unspecified) | 16.1% (inactive) | 
C(=N\Nc1nc2ccccc2[nH]1)/c1cccs1 |  | 7.86 µM (active)
O=C(Cc1coc(-c2ccc(F)cc2)n1)NCc1ccccc1 | 6.02% (inactive) | 
CCNC(=O)COC(=O)/C=C/c1cccc(F)c1 | -31% (inactive) | 
COc1ccc(/C=N\NC(=O)c2ccc(=O)[nH]n2)cc1O |  | 3.12 µM (active)
Cc1cc(C)nc(NC2=NCC(=O)N2c2cc(Cl)cc(Cl)c2)n1 | -31% (inactive) | 
COc1cc(CNc2ccc(N3CCOCC3)cc2)ccc1OCC(=O)NC(C)(C)C |  | 4.7 µM (active)
Cc1cc2cc3c(N)[nH]nc3nc2cc1C |  | 6.68 µM (active)
Oc1ccc(N2CCN(C(c3ccccn3)c3nnnn3C3CCCC3)CC2)cc1 (stereo unspecified) |  | 3.68 µM (active)
Cc1nc2sc(C(c3ccco3)N3CCC(C)CC3)c(O)n2n1 (stereo unspecified) | -26.5% (inactive) | 
COc1ccc(NC(=O)CSc2nc(NS(=O)(=O)c3ccc(C)cc3)cc(=O)[nH]2)cc1 | -7.59% (inactive) | 
NC(=O)Cn1c(=O)n(Cc2ccco2)c(=O)c2c3c(sc21)CCCCC3 | -31.5% (inactive) | 
O=C(Nc1ccc2nc(-c3ccco3)c(-c3ccco3)nc2c1)NC1CC1 | -52.1% [at 50 µM] (inactive) | 
N#CC1=C(S)N(c2ccccc2)C(c2ccc(-c3ccc(Cl)c(Cl)c3)o2)NC1=O (stereo unspecified) | 24.3% (inactive) | 
COc1cc(/C=N/Nc2nc(=O)[nH]nc2C)ccc1O |  | 6.46 µM (active)
CC1(C)Nc2ccc(O)cc2-c2c1ssc2=S |  | 14.6 µM (active)
Cc1cs/c(=N\N=C\c2ccc(O)cc2)n1Cc1ccco1 |  | 5.01 µM (active)
O=C(CCn1cnc2ccccc21)N/N=C/c1ccc(O)cc1 |  | 7.9 µM (active)
C/C(=N\NC(=O)CSc1nc2ccccc2o1)c1ccc(O)cc1 |  | 6.4 µM (active)
C[N+]1(CCCCSc2ccc(O)cc2)CCCCC1 |  | 4.59 µM (active)
Cc1ccnc(NC(=S)NC(=O)/C=C/c2ccco2)c1 | 8.26% (inactive) | 

Structure (SMILES) | inhibition | IC50
COc1ccc(N2CCC(CNC(=O)Nc3ccccc3)C2)cc1 (stereo unspecified) |  | 8.01 µM (active)
COc1ccc(/C=N/Nc2nc(N3CCCC3)nc(N3CCCC3)n2)cc1O |  | 3.91 µM (active)
CCc1nc(SCC(=O)Nc2ccc(N(C)C)cc2)n[nH]1 |  | 6.73 µM (active)
Brc1ccc(-c2n(-c3ccccn3)c3ccccc3[n+]2-c2ccccn2)cc1 | 1.83% (inactive) | 
O=C(O)CC1S/C(=N/N=C/C2CC=CCC2)NC1=O (stereo unspecified) | 12.7% (inactive) | 
CN(C)c1ccc(N=c2sc3ccccc3n2C)cc1 |  | 7.65 µM (active)
COc1ccc(CCN(C)Cc2nc(Cc3ccc(OC)c(OC)c3)no2)cc1OC | -9.84% (inactive) | 
COCCCN(Cc1ccco1)C(=O)Cn1ncc2c(=O)oc3ccc(C)cc3c21 | -16.3% (inactive) | 
O=C(COc1cccc(C(F)(F)F)c1)N1CCN(c2ccc(O)cc2)CC1 |  | 15.1 µM (active)
CCCN1C(=O)/C(=C/c2ccc(OCc3ccc(C(=O)O)cc3)c(OC)c2)NC1=S | 19.4% (inactive) | 
CCc1ccc2nc3n[nH]c(N)c3cc2c1 |  | 5.76 µM (active)
N#Cc1c(-c2ccco2)cc(-c2ccccc2)[nH]c1=O | -12.2% (inactive) | 
CC(=O)Nc1nnc(SCc2cccc(F)c2)s1 | -9.37% (inactive) | 
CCCc1cc(C(=O)N2CCCC(C(=O)c3cccc4ccccc34)C2)n(C)n1 (stereo unspecified) | 15.6% (inactive) | 
C[C@@H]1NC(=O)[C@H](CCC(N)=O)NC(=O)c2cc([N+](=O)[O-])cc(I)c2NCC[C@@H](C(N)=O)NC1=O | -21.8% (inactive) | 
Nc1c(C=C2C=CC(=O)C=C2)c(=O)nc2sc(CC(=O)N3CCCCC3)nn12 |  | 12.5 µM (active)
C=CCN1CCN(C(=O)c2c(-c3ccccc3)noc2C)CC1 | -17.8% (inactive) | 
CNc1nc(-c2ccccc2)[n+](-c2ccc(C)cc2)s1 |  | 18.6 µM (active)
CCOc1ccc(OCCC(=O)OCC(=O)Nc2cc(OCC)c(N3CCOCC3)cc2OCC)cc1 |  | 8.04 µM (active)
CCCCC(=O)OCC(=O)c1[nH]c(C)c(C(=O)OCC)c1C | -18.3% (inactive) | 
O=c1cc(-c2ccc(O)cc2)oc2c(C3OCC(O)C(O)C3O)c(O)c(C3OC(CO)C(O)C(O)C3O)c(O)c12 (stereo unspecified) |  | 17.3 µM (active)
CC(C)(C)c1cc(C(=O)N/N=C/c2ccc(O)cc2)n(-c2ccccc2)n1 |  | 61.4 µM (active)
COc1cc(OC)c(-c2c3cc(O)c(=O)cc-3oc3cc(O)c(O)cc23)cc1OC |  | 7.14 µM (active)
CCOc1cc(/C=N/NC(=O)N/N=C/c2ccc(O)c(OCC)c2)ccc1O |  | 2.03 µM (active)
O=C1c2ccccc2C(=O)N1CCc1c[nH]c2ccc(O)cc12 |  | 7.26 µM (active)
C=CCn1c(SCC(=O)c2ccc(O)c(O)c2)nnc1-c1cccnc1 |  | 8.61 µM (active)

Structure (SMILES) | inhibition | IC50
CCn1c(SCC(=O)Nc2ccccc2C)nnc1-c1ccccc1O | 0.55% (inactive) | 
CCN(CC)S(=O)(=O)c1ccc(N/N=C/c2ccc(O)cc2)nc1 |  | 4.57 µM (active)
COc1ccc(Cl)cc1NC(=S)N1CCC(c2ccc(C)cc2)C1 (stereo unspecified) | 9.81% (inactive) | 
Cc1ccnc(NS(=O)(=O)c2ccccc2)n1 | -41.4% (inactive) | 
Oc1ccc(-c2cn3ccccc3n2)cc1O |  | 5.62 µM (active)
Cc1c(NC(=O)CCC2CCCCC2)cc(C(=O)N2CCOCC2)cc1[N+](=O)[O-] | -18.6% (inactive) | 
C=CCSc1nc(N)c(NC(=O)c2ccco2)c(=O)[nH]1 | -24.7% (inactive) | 
COc1cc(/C=N/Nc2ccnc(=O)[nH]2)ccc1O |  | 5.01 µM (active)
O=C(O)Cc1nn(Cc2ccc(Cl)cc2)c(=O)c2ccccc12 | -11% (inactive) | 
O=C(Cn1c(=O)n(Cc2ccco2)c(=O)c2c3c(sc21)CCCCC3)c1ccccc1 | -11.9% (inactive) | 
CCS(=O)(=O)N1CCC(C(=O)NCCN2CCOCC2)CC1 | 20.6% [at 50 µM] (inactive) | 
CC[C@H](C)/C=C/C1=CC2=C(Cl)C(=O)[C@@]3(C)OC(=O)C(C(=O)[C@H](C)[C@@H](C)O)=C3C2=CO1 | 21.5% (inactive) | 
O=C(Nc1nc(-c2ccco2)c(-c2ccco2)s1)c1cnccn1 | 21.5% (inactive) | 
O=C1NC(=NCc2ccccc2)S/C1=C/c1ccc(O)cc1 |  | 8.9 µM (active)
CC(=O)O[C@H]1C[C@@]2(C)[C@@H](C[C@@H](O)[C@H]3[C@@]4(C)CC[C@@H](O)[C@@H](C)[C@@H]4CC[C@@]32C)/C1=C(\CCC=C(C)C)C(=O)O | -1.81% (inactive) | 
CCn1c(SCc2ccc(C(=O)Nc3nccs3)cc2)nnc1-c1ccc(NC(C)=O)cc1 | -4.81% (inactive) | 
O=c1cc(-c2ccc(O)cc2)oc2cc(O)c(C3OC(CO)C(O)C(O)C3O)c(O)c12 (stereo unspecified) |  | 18.6 µM (active)
O=C(CCn1c(=O)oc2cc(Cl)ccc21)Nc1ccc(O)cc1 |  | 3.84 µM (active)
COc1cccc(NC(=O)CC2(CC(=O)O)CCCC2)c1 | -18.3% (inactive) | 
CCN(CC)c1ccc(NC(=O)C2CC(=O)N(Cc3ccccc3)C2)cc1 (stereo unspecified) |  | 5.88 µM (active)
O=C1CC(N2CCN(c3ccc(O)cc3)CC2)C(=O)N1Cc1cccs1 (stereo unspecified) |  | 4.71 µM (active)
COc1cc(/C=C2\C(=N)N3N=C(S(C)(=O)=O)SC3=NC2=O)ccc1OS(=O)(=O)c1ccc(C)cc1 |  | 28.6 µM (active)
CC1CCN(CC(C)OC(=O)c2ccc3c(c2)OCCO3)CC1 (stereo unspecified) | -4.34% (inactive) | 
O=C1NN(c2ccccc2)C(=O)/C1=C/c1ccc(-c2ccc(C(=O)O)cc2)o1 |  | 13.4 µM (active)
CCCOc1ccc(Cc2nn3c(=O)/c(=C/c4ccco4)sc3nc2=O)cc1 | -9.71% (inactive) | 
COc1cc(/C=N/NC(=O)c2cnccn2)ccc1O |  | 3.09 µM (active)

Structure (SMILES) | inhibition | IC50
O=c1[nH]c(=O)c2nnc(N/N=C\c3ccc(O)cc3)nc2[nH]1 |  | 7.96 µM (active)
COc1cccc(/C=N/N2CCN(c3ccncc3S(=O)(=O)N3CCCCC3)CC2)c1 | -6.08% (inactive) | 
CCOC(=O)C1=C(C)N(c2ccccc2)C(=O)/C1=C\c1ccc(O)c(OC)c1 | -43.5% (inactive) | 
Nc1nc2ccc(S(=O)(=O)N3CCCCC3)cc2s1 | -1.74% (inactive) | 
CNC(=O)COc1ccc(C=O)cc1OC | 1.48% (inactive) | 
O=C(CCN1C(=O)/C(=C/c2ccco2)SC1=S)Nc1ccc(C(=O)O)c(O)c1 | -14.7% (inactive) | 
CCN=c1scc(C)n1/N=C/c1cc(Br)c(O)c(OC)c1 |  | 14.6 µM (active)
COc1ccc(-n2c(=S)[nH]c3cc(C(=O)NCc4ccco4)ccc3c2=O)c(OC)c1 | 19.3% (inactive) | 
O=S1(=O)N=C(Nc2ccc(O)cc2)c2ccccc21 |  | 3.57 µM (active)
COc1ccc(N2C3=C(CC4=C2CCCC4=O)C(=O)CCC3)cc1 | 19.4% (inactive) | 
CCCCCC(=O)NNC1CC(=O)N(c2cccc(OCC)c2)C1=O (stereo unspecified) | -16.1% (inactive) | 
CCOC(=O)c1ccc(NC(=O)CC2NCCNC2=O)cc1 (stereo unspecified) | -11.5% (inactive) | 
COc1ccc(-c2csc(NNC3=NCCCCC3)n2)cc1 |  | 40 µM (active)
Cc1cc2c(Nc3ccc(O)cc3)ncnc2s1 |  | 3.61 µM (active)
Nc1ccc(OCC(O)C[n+]2ccc(CCS(=O)(=O)[O-])cc2)cc1 (stereo unspecified) |  | 4.65 µM (active)
C/C(=N/NS(=O)(=O)c1cccc([N+](=O)[O-])c1)c1c[nH]c2ccccc12 |  | 9.39 µM (active)
O=c1[nH]c(=S)[nH]c2c1C(c1ccc(Br)cc1)c1c([nH]c(=S)[nH]c1=O)O2 | 18.7% (inactive) | 
Cc1nonc1C(=O)N/N=C/c1ccc(O)c(O)c1 |  | 2.13 µM (active)
COc1cc(/C=N/NC(=O)Cn2nnc3ccccc32)ccc1O |  | 2.86 µM (active)
Cc1ccc(OC(=S)Nc2ccc(O)cc2)cc1 |  | 7.84 µM (active)
O=C(CCSc1ccc(Cl)cc1)N1CCN(c2ccc(O)cc2)CC1 |  | 7.46 µM (active)
N#Cc1ccsc1NC(=O)CN1CCN(c2ccc(O)cc2)CC1 |  | 6.3 µM (active)
CCOc1cc(N2CCOCC2)c(OCC)cc1NC(C)C(=O)N1CCC(C)CC1 (stereo unspecified) |  | 5.37 µM (active)
